Common to all, as to assay: PBM binding z-score (relative to random genomic background probes); higher = stronger binding; sequences stand for … in GC…GCGATTGACAGCGTAGAATGAAGG
The subject of experiment [1] is FXR:RXRa (NR concentration 270 nM, RXRa partner concentration 90 nM). Summed up:
(§1)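 The probes on custom Agilent 4×180K protein-binding microarrays were double-stranded, with 34-nt variable regions bearing direct-repeat seeds, single-nucleotide variants, half-site ablations and random human genomic background sequences. Incubation lasted 1 h with ligand-free nuclear receptor dimers in PBS pH 7.4, 2% milk, 0.02% Triton X-100, 1 mM DTT, 0.2 mg/mL BSA and 0.4 mg/ml salmon testes DNA. Antibodies against each partner (one per run) detected bound dimers, and fluorescence scans were regression-normalized. Binding z-scores take the random background probes as reference.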

Experiment [2] has as its system LXRa:RXRa (NR concentration 270 nM, RXRa partner concentration 90 nM). Summed up: as §1
For experiment [3], the system named is LXRa homodimer (NR concentration 270 nM). Summed up:
as §1

Experiment [4] relates to LXRb:RXRa (NR concentration 270 nM, RXRa partner concentration 90 nM). Summed up: as §1
Experiment [5] relates to LXRb homodimer (NR concentration 270 nM). Summed up:
as §1

Experiment [6] concerns PPARa:RXRa (NR concentration 270 nM, RXRa partner concentration 90 nM). Summed up:
as §1

In experiment [7] the test system is PPARg:RXRa (NR concentration 180 nM, RXRa partner concentration 90 nM). Summed up:
as §1

For experiment [8], the system named is PPARg:RXRa 270nM:90nM, anti-RXR (NR concentration 270 nM, RXRa partner concentration 90 nM). Summed up: as §1
The test system of experiment [9] is PPARg:RXRa 30nM:10nM, anti-RXR (NR concentration 30 nM, RXRa partner concentration 10 nM). Summed up:
as §1

For experiment [10], the system named is PPARg:RXRa 90nM:30nM, anti-RXR (NR concentration 90 nM, RXRa partner concentration 30 nM). Summed up:
as §1

Experiment [11] relates to PPARg:RXRa DBDmut IVT, anti-RXR (DBD mutation: RXRa K156A/R161A, NR concentration 270 nM, RXRa partner concentration 90 nM). Summed up:
as §1

For experiment [12], the system named is PPARg:RXRa IVT, anti-PPARg (NR concentration 270 nM, RXRa partner concentration 90 nM). Summed up:
as §1

Experiment [13] has as its system PPARg DBDmut:RXRa IVT, anti-PPARg (DBD mutation: PPARg1 K132A/R137A, NR concentration 270 nM, RXRa partner concentration 90 nM). Summed up: as §1
For experiment [14], the system named is PPARg DBDmut IVT, anti-PPARg (DBD mutation: PPARg1 K132A/R137A, NR concentration 270 nM). Summed up: as §1
Experiment [15] has as its system PPARg homodimer (NR concentration 180 nM). Summed up:
as §1

Experiment [16] concerns PXR:RXRa (NR concentration 270 nM, RXRa partner concentration 90 nM). Summed up: as §1
Experiment [17] has as its system PXR homodimer (NR concentration 270 nM). Summed up: as §1
The subject of experiment [18] is RARa:RXR (NR concentration 270 nM, RXRa partner concentration 90 nM). Summed up: as §1
Experiment [19] concerns RARa homodimer (NR concentration 270 nM). Summed up: as §1
Experiment [20] has as its system RARb:RXRa (NR concentration 270 nM, RXRa partner concentration 90 nM). Summed up:
as §1

For GCTGCTAGGTCAGGTTGTTCAGCTAACGGGTACG, the PBM binding z-score in experiment [1] is 1.07; in experiment [2] it was 0.82; in experiment [3], -0.00729; in [4], 0.433; in [5] it was -0.427; in [6], 1.29. In addition, the PBM binding z-score in experiment [7] was 0.414; in experiment [8], 1.18; in experiment [9], -0.403; in [10], 0.471; in [11], 3.24; in experiment [12] it was 2.3. The PBM binding z-score in experiment [13] is 0.0355; in experiment [14], -0.699; in experiment [15] it was 0.293; in experiment [16] it was 0.34; in experiment [17], -0.306; in [18] it was 0.883. In addition, the figures for the PBM binding z-score in [19] and in experiment [20] were -0.985 and 3.15, respectively.

With GCTCGGAGGACAAGGTCAGAGCCTTGTCCGTAGA, the PBM binding z-score in [1] is 2.67; in experiment [2], 2.08; in experiment [3], -0.456; in experiment [4], 1.59; in experiment [5] it was -0.419; in experiment [6], 2.91. Further, the PBM binding z-score in experiment [7] was 0.887; in experiment [8], 2.22; in experiment [9], -0.306; in experiment [10] it was 1.23; in [11], -0.797; in experiment [12] it was 1.42. Further, the PBM binding z-score is -1 in experiment [13]; -0.556 in [14]; 0.956 in experiment [15]; 1.46 in experiment [16]; -0.573 in experiment [17]; 1.8 in experiment [18]. Moreover, the PBM binding z-score in experiment [19] is -0.489; in [20] it was 3.49.

On to TAGCCTATGTCAGATCGGGCCAGTATACGCTATA, for which the PBM binding z-score was -0.25 in experiment [1]; -0.56 in experiment [2]; -0.38 in [3]; -0.651 in experiment [4]; -0.818 in experiment [5]; -0.546 in experiment [6]. For the same sequence, the PBM binding z-score in experiment [7] was 0.0766; in experiment [8], -0.557; in experiment [9], -0.477; in [10] it was -0.278; in experiment [11] it was -0.342; in experiment [12], -0.424. The PBM binding z-score in experiment [13] is -0.269; in experiment [14], -0.692; in experiment [15] it was -1.19; in experiment [16] it was -0.323; in [17], -0.853; in [18], 0.184. Further, the PBM binding z-score was -0.755 in experiment [19] and 0.0129 in experiment [20].

Turning to ACTATTAATTGAGACGAGGGCAACCGATAGGTTG, the PBM binding z-score in experiment [1] is 0.638; in experiment [2] it was 0.579; in experiment [3] it was 0.685; in experiment [4], 0.313; in experiment [5], 0.479; in experiment [6] it was 0.542. The PBM binding z-score is 0.7 in [7]; 0.479 in experiment [8]; 0.271 in experiment [9]; 0.408 in experiment [10]; 0.0464 in experiment [11]; 0.914 in experiment [12]. Also, the PBM binding z-score in experiment [13] was 1.03; in experiment [14] it was 1.13; in experiment [15], 2.25; in experiment [16] it was 0.755; in [17] it was 1.25; in experiment [18], 0.914. The PBM binding z-score in experiment [19] was 1.68; in experiment [20], 1.01.

For CCTATTAGTTGACCATCAGGGCAACCGAAGCTCG, the PBM binding z-score in experiment [1] amounted to 0.442; in [2], 0.292; in experiment [3], 0.822; in [4], 0.105; in [5] it was 0.434; in experiment [6], 0.136. In addition, the PBM binding z-score in [7] is 0.185; in experiment [8] it was 0.164; in experiment [9], -0.404; in experiment [10], 0.121; in [11], 0.536; in experiment [12], 0.814. Moreover, the PBM binding z-score stood at 0.556 in experiment [13]; 0.943 in [14]; 1.44 in experiment [15]; 0.0854 in experiment [16]; 0.589 in [17]; 0.0403 in [18]. Also, the results for the PBM binding z-score in experiment [19] and in experiment [20] were 1.51 and 1.07, respectively.

For the sequence TCTCGGAGGACACGAAAGGTCAGAGCTCGACATC, the PBM binding z-score in experiment [1] was 3.13; in experiment [2], 3.71; in [3] it was 3.02; in [4], 2.84; in experiment [5], -0.0794; in experiment [6] it was 3.45. The PBM binding z-score in [7] worked out at 1.37; in experiment [8], 2.8; in [9], 2.54; in [10] it was 2.41; in experiment [11] it was 1.62; in experiment [12], 1.53. Besides, the PBM binding z-score in experiment [13] is 0.174; in experiment [14], -1.26; in [15] it was 3.04; in experiment [16], 3.96; in experiment [17] it was 0.404; in [18], 4.18. Moreover, the PBM binding z-score amounted to 1.9 in experiment [19] and 4.14 in [20].

Consider ACTTACGGGACAACGAGGTTATAGCACGCGTATA, for which the PBM binding z-score was 0.442 in experiment [1]; 0.645 in experiment [2]; 0.447 in experiment [3]; 0.958 in experiment [4]; 0.473 in experiment [5]; 1.08 in [6]. Moreover, the PBM binding z-score in [7] turned out to be 1.01; in [8] it was 0.442; in experiment [9] it was 0.295; in experiment [10], 0.32; in experiment [11], 0.742; in experiment [12], 0.83. Also, the PBM binding z-score in experiment [13] is 0.547; in experiment [14], 1; in [15], 0.641; in [16], 0.83; in experiment [17], 0.728; in experiment [18] it was 0.933. Also, the results for the PBM binding z-score in experiment [19] and in [20] were 0.919 and 1.03, respectively.

For the origin of these results see the supplement of paper PMC6555819.
